“And” between values parts separate entries of the source, which are not always exact repeats. Equal values may be shown once.

In the assay the test system is DIPGX7 (H3.3 K27M diffuse intrinsic pontine glioma line). The experiment in a line: growth inhibition (% activity, log2 RLU normalised to DMSO / staurosporine); higher = more growth inhibition. The conditions noted are these: 33 µM. The method in brief:
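Approved drugs, at a single final concentration of about 33 μM, were applied in triplicate to pHGG cell lines and H9-derived neural stem cells for 7 days at 37 °C, 5% CO2. The growth-inhibition value is the replicate median of log2-transformed CellTiter-Glo luminescence normalised per plate to % activity between solvent and positive control wells.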
Turning to `NC[C@H]1O[C@H](O[C@H]2[C@H](O)[C@@H](O[C@H]3O[C@H](CO)[C@@H](O)[C@H](N)[C@H]3O)[C@H](N)C[C@@H]2N)[C@H](N)C[C@@H]1O`, the growth inhibition was -0.415%.

As for `CN[C@@H]1[C@H](O[C@H]2[C@H](O[C@H]3[C@H](O)[C@@H](O)[C@H](N=C(N)N)[C@@H](O)[C@@H]3N=C(N)N)O[C@@H](C)[C@]2(O)C=O)O[C@@H](CO)[C@H](O)[C@H]1O`, the growth inhibition was 0.411%.

In the case of `CN1C[C@@H]2C[C@H]1CN2c1cc2c(cc1F)c(=O)c(C(=O)O)cn2C1CC1`, the growth inhibition is 2.59%.

`O=C1C(=O)c2ccccc2C(O)=C1C1CCC(c2ccc(Cl)cc2)CC1` (centres undefined): the growth inhibition stood at 2.26%.

`CCN(CC)C(=O)/C(C#N)=C/c1cc(O)c(O)c([N+](=O)[O-])c1`: the growth inhibition was -1.51%.

In the case of `CCOC(=O)C1=C(C)NC(C)=C(C(=O)OC)C1c1cccc(Cl)c1Cl` (centres undefined), the growth inhibition was 2.82%.

For `CCCCCCCCCC(=O)N[C@@H](Cc1c[nH]c2ccccc12)C(=O)N[C@@H](CC(N)=O)C(=O)N[C@@H](CC(=O)O)C(=O)N[C@@H]1C(=O)NCC(=O)N[C@@H](CCCN)C(=O)N[C@@H](CC(=O)O)C(=O)N[C@H](C)C(=O)N[C@@H](CC(=O)O)C(=O)NCC(=O)N[C@H](CO)C(=O)N[C@@H]([C@H](C)CC(=O)O)C(=O)N[C@@H](CC(=O)c2ccccc2N)C(=O)O[C@@H]1C`, the growth inhibition was -0.801%.

For the molecule `CC(=O)Oc1cc2c(s1)CCN(C(C(=O)C1CC1)c1ccccc1F)C2` (centres undefined), the growth inhibition is 1.32%.

On to `Cc1[nH]c(=O)c(C#N)cc1-c1ccncc1`, for which the growth inhibition turned out to be 1.37%.

For `CC[N+](CC)(CC)CCOc1cccc(OCC[N+](CC)(CC)CC)c1OCC[N+](CC)(CC)CC`, the growth inhibition was 2.35%.

Consider `CN1CCN2c3ccccc3Cc3ccccc3C2C1` (centres undefined), for which the growth inhibition was determined as 0.702%.

Regarding `Cc1cn([C@@H]2C[C@@H](O)[C@H](CO)O2)c(=O)[nH]c1=O`, the growth inhibition was 0.328%.

Consider `Nc1ccc(C(=O)NCC(=O)O)cc1`, for which the growth inhibition is -0.0371%.

Turning to `CNC(=C[N+](=O)[O-])NCCSCc1ccc(CN(C)C)o1`, the growth inhibition amounted to 5.27%.

`COC1C(O)CC(=O)OC(C)CC=CC=CC(OC2CCC(N(C)C)C(C)O2)C(C)CC(CC=O)C1OC1OC(C)C(OC2CC(C)(O)C(O)C(C)O2)C(N(C)C)C1O` (centres undefined): the growth inhibition is -0.322%.

Take `Cc1c(Cl)cccc1Nc1ccccc1C(=O)O`: the growth inhibition worked out at 2.88%.

Take `CC(=O)OCC(=O)[C@@]12OC(C)(C)O[C@@H]1C[C@H]1[C@@H]3C[C@H](F)C4=CC(=O)C=C[C@]4(C)[C@@]3(F)[C@@H](O)C[C@@]12C`: the growth inhibition is -1.12%.

For `O=C1N=C(O)NC1(c1ccccc1)c1ccccc1`, the growth inhibition was 1.26% and 0.465%.

For `CC[C@H](C)C(=O)O[C@H]1C[C@H](O)C=C2C=C[C@H](C)[C@H](CC[C@@H](O)C[C@@H](O)CC(=O)O)[C@H]21`, the growth inhibition came out at 5.32%.

For `C=C[C@]1(C)C[C@@H](OC(=O)CSC(C)(C)CNC(=O)[C@H](N)C(C)C)[C@]2(C)[C@H](C)CC[C@]3(CCC(=O)[C@H]32)[C@@H](C)[C@@H]1O`, the growth inhibition was 4.74%.

Regarding `N=C(N)c1ccc2cc(OC(=O)c3ccc(N=C(N)N)cc3)ccc2c1`, the growth inhibition is -0.0416%.

Turning to `CCC(=O)NCC[C@@H]1CCc2ccc3c(c21)CCO3`, the growth inhibition is 1.26%.

`OCC(O)CN1CCN(c2ccccc2)CC1` (centres undefined): the growth inhibition is -2.09%.

For `CNC(=O)c1cc(Oc2ccc(NC(=O)Nc3ccc(Cl)c(C(F)(F)F)c3)c(F)c2)ccn1`, the growth inhibition was found to be 3.66%.

As for `CCn1cc(C(=O)O)c(=O)c2cnc(N3CCCC3)nc21`, the growth inhibition is -0.632%.

`Cc1c(-c2ccc(O)cc2)n(Cc2ccc(OCCN3CCCCCC3)cc2)c2ccc(O)cc12`: the growth inhibition was determined as 20.3%.

As for `Nc1nc2n[nH]nc2c(=O)[nH]1`, the growth inhibition amounted to 14.4%.

Regarding `CCC(C)C1OC2(CCC1C)CC1CC(CC=C(C)C(OC3CC(OC)C(OC4CC(OC)C(O)C(C)O4)C(C)O3)C(C)C=CC=C3COC4C(O)C(C)=CC(C(=O)O1)C34O)O2` (centres undefined), the growth inhibition worked out at 1.82%.

Turning to `O=C([O-])[C@H](O)[C@@H](O)[C@H](O)[C@H](O)CO.[Na+]`, the growth inhibition came to 2.56%.

Regarding `CC(C(=O)O)c1ccc(C(=O)c2cccs2)cc1` (centres undefined), the growth inhibition was -0.391%.

Take `COc1c2occc2cc2ccc(=O)oc12`: the growth inhibition is -1.53%.

With `C[C@@H]1CN(c2c(F)c(N)c3c(=O)c(C(=O)O)cn(C4CC4)c3c2F)C[C@H](C)N1`, the growth inhibition stood at 3.53%.

As to `Cc1cc(=O)n(-c2ccccc2)n1C`, the growth inhibition was -1.9%.

For the molecule `NCCCCCC(=O)O`, the growth inhibition worked out at 2.76%.

As for `Nc1nc2[nH]cc(CCc3ccc(C(=O)N[C@@H](CCC(=O)O)C(=O)O)cc3)c2c(=O)[nH]1`, the growth inhibition was 2.83%.

Turning to `Cc1onc(-c2ccccc2)c1C(=O)N[C@@H]1C(=O)N2[C@@H]1SC(C)(C)[C@@H]2C(=O)O`, the growth inhibition is -1.18%.

With `Nc1cccc2c1CN(C1CCC(=O)NC1=O)C2=O` (centres undefined), the growth inhibition is 4.3%.

Consider `COc1ccccc1N1CCN(CC(O)COc2cccc3ccccc23)CC1` (centres undefined), for which the growth inhibition turned out to be 3.11%.

For the molecule `CC1CNc2c(cccc2S(=O)(=O)N[C@@H](CCCNC(=N)N)C(=O)N2CC[C@@H](C)C[C@@H]2C(=O)O)C1` (some centres undefined), the growth inhibition was -1.49%.

For the origin of these results see the supplement of paper PMC8253809.
